PubChem BioAssay (NCATS)
Results filed as inconclusive are left out. Unmarked numbers belong to inactive results. Active and inactive are the calls of the source. Calls come from the whole dose curve; as a rule, active = well fitted inhibition curve with a large enough effect; inconclusive = small, poorly fitted or top-dose-only effect; inactive = no such curve, though single readings can be large or run the other way. Bridge positions count the residues as written; N and C are the ends. Square brackets hold non-standard residues; d marks the D form. Side chains are listed from the residue outwards. Peptide text beside a SMILES is read from it. * marks the point of attachment. Phg(4-OMe) = COc1ccc([C@H](N)C(=O)O)cc1; d(aIle) = CC[C@H](C)[C@@H](N)C(=O)O; d(aThr) = C[C@@H](O)[C@@H](N)C(=O)O; NMeF = CN[C@@H](Cc1ccccc1)C(=O)O; Isobutyryl = CC(C)C(=O)*

Target: Nuclear receptor subfamily 1 group I member 3 (Homo sapiens) (UniProt Q14994)
Assay: qHTS for Constitutive Androstane Receptor (CAR) Antagonist screened against the NCATS CANVASS Library (AID 1347372);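 for activity change, negative = inhibition: cells stimulated with 50 nM CITCO agonist so inhibition reflects antagonism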
Details: HepG2-hCAR-CYP2B6 luciferase, CITCO-stimulated antagonist mode; series mostly up to 46.1 µM; activity change, negative = inhibition: at the top concentration
In short: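 Luminescence readout (ONE-Glo, 30 min RT) of CYP2B6-2.2kb reporter in HepG2-hCAR cells after 24hr, 37C treatment with compound against 50 nM CITCO; CellTiter-Fluor viability read beforehand.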
% is set by controls: 0 for no effect and ±100 for the full control effect; potency is the fitted concentration of half-maximal effect.

Sequence of Nuclear receptor subfamily 1 group I member 3 (Homo sapiens) (Q14994 whole entry, looked up): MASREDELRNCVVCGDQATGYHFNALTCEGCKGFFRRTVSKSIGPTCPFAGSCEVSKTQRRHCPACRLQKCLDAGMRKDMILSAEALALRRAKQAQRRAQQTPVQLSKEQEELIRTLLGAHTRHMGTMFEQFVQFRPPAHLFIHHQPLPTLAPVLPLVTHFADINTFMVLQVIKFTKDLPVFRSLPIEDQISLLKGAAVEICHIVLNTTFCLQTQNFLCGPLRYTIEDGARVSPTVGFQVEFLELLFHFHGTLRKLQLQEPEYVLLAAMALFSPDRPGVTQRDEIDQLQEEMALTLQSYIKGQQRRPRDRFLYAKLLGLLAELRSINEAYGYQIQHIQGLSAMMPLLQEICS

| SMILES | activity change, negative = inhibition [%] | Potency |
| --- | --- | --- |
| CC[C@H](C)[C@H]1NC(=O)[C@@H](NC(=O)C(C)C)[C@@H](C)OC(=O)[C@H](COC(=O)CNC(C)=O)NC(=O)[C@@H]([C@@H](C)O)NC(=O)[C@H](Cc2ccccc2)N(C)C(=O)[C@H](c2ccc(OC)cc2)NC1=O (Isobutyryl-T[d(aIle)][Phg(4-OMe)][NMeF][d(aThr)]S([Gly-Ac]); ester 1-C) | -0.238 |  |
| C[n+]1cc2cc(C(N)=O)[nH]c3c(=N)c(Cl)c(N)c1c23 | 107 |  |
| C/C1=C/[C@@H](C)[C@H](O)[C@@H](O)/C=C/CC/C=C/C(=O)O[C@@H]1[C@H](C)C(=O)CCCC1CC(=O)NC(=O)C1 | 17.6 |  |
| CC(=O)Oc1cc2c(c(OC(C)=O)c1C1CCc3cc(Cl)c(Cl)n31)C(=O)n1c-2cc(Cl)c1Cl (stereo unspecified) | -47.8 |  |
| COc1ccc2[nH]c3c(c2c1)CCN1C[C@H]2C[C@@H](OC(=O)c4cc(OC)c(OC)c(OC)c4)[C@H](OC)[C@@H](OC)[C@H]2C[C@H]31 | 70.3 |  |
| O[C@H]1c2ccccc2-c2c3c(cc4c2[C@@H]1NCC4)OCO3 |  | 16.6 µM (active) |
| CC(C)=CC[C@H]1C[C@@]2(CC=C(C)C)C(=O)[C@](CC=C(C)C)(C(=O)C(C(=O)c3ccccc3)=C2O)C1(C)C | 26 |  |
| CC(=O)O[C@H]1c2ccccc2-c2c3c(cc4c2[C@@H]1N(C(C)=O)CC4)OCO3 | 61.1 |  |
| C=C[C@](Cl)(CBr)CCC=C(C)C | 18 |  |
| C=C1CC[C@@H](Br)C(C)(C)[C@]12CC=C(C)C(=O)C2 | 3.62 |  |
| COc1cc2c(cc1OC)[C@@H](c1ccc3c(c1)OCO3)C(C)C(C)C2=O (stereo partly specified) | 94.8 |  |
